Compound activity deposited in PubChem by National Center for Advancing Translational Sciences (NCATS).
Rows were chosen to be rich in hits. Some 9% of all compounds tested hit in one or more screens of this group.
KinaseGlo FLuc – Counterscreen for Luciferase (Kinase-Glo TM) Inhibition; Kinase-Glo luciferase, ATP luminescence, 8 min; Potency, µM (top dose mostly 38.3 µM), usual class: inhibitors; 200,000 tested, 0.28% active; AID 1379, 2008; further: nearly all actives have a fitted effect of over 60% in size
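Recombinant Kinase-Glo luciferase, 10 uM ATP (linear range), luciferin; imidazole pH 7.2 / KCl / MgCl2 / Tween / BSA buffer; 8 min RT; luminescence.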
ALDH1A1 block – qHTS Assay for Inhibitors of Aldehyde Dehydrogenase 1 (ALDH1A1); Purified ALDH1A1, NADH fluorescence, propionaldehyde substrate; Aldehyde dehydrogenase 1A1 (Homo sapiens), P00352; 220,000 tested, 7.3% active; Potency, µM (series often up to 75.3 µM), actives largely listed as inhibitors; AID 1030, 2008; active means well fitted inhibition curve with a large enough effect, not every such curve was filed as active; inconclusive means small, poorly fitted or top-dose-only effect, or another doubt; inactive means no such curve, though single readings can be large or run the other way
Target sequence (P00352 whole entry, looked up): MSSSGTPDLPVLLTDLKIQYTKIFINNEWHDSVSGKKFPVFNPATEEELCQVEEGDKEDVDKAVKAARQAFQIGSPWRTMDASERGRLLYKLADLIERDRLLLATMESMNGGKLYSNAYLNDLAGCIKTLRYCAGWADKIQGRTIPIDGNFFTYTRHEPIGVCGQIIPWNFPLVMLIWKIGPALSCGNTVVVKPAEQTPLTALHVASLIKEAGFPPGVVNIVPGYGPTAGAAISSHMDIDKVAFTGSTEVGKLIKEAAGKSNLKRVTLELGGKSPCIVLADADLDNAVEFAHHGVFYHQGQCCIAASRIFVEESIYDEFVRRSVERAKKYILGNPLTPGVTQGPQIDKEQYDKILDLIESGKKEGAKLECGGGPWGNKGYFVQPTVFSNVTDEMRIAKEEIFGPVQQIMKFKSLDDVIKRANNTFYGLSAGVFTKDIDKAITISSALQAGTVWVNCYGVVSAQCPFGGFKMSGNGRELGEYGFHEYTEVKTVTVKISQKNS
HTT aggregate – qHTS Multiplex Assay to Identify Dual Action Probes in a Cell Model of Huntington: Aggregate Formation (GFP); AID 1688, 2009; 220,000 tested, 1.1% active; PC12 HttQ103-GFP aggregates, Acumen cytometry, 40 h; Potency, µM (series often up to 46.1 µM), usual class: inhibitors; further: nearly all actives have a fitted effect of over 60% in size
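PC12/HTTQ103-GFP, ecdysone-inducible; teb 100 nM; cpd qHTS titration; GFP aggregates read on laser cytometer, Ex 488/Em 500-530 nm.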
HPGD block – qHTS Assay for Inhibitors of HPGD (15-Hydroxyprostaglandin Dehydrogenase); AID 894, 2007; 150,000 tested, 4.3% active; Potency, µM, actives largely listed as inhibitors; 15-hydroxyprostaglandin dehydrogenase [NAD(+)] (Homo sapiens), P15428; purified HPGD, NADH fluorescence kinetic, PGE2 substrate; active means well fitted inhibition curve with a large enough effect, not every such curve was filed as active; inconclusive means small, poorly fitted or top-dose-only effect, or another doubt; inactive means no such curve, though single readings can be large or run the other way
Target sequence (P15428 whole entry, looked up): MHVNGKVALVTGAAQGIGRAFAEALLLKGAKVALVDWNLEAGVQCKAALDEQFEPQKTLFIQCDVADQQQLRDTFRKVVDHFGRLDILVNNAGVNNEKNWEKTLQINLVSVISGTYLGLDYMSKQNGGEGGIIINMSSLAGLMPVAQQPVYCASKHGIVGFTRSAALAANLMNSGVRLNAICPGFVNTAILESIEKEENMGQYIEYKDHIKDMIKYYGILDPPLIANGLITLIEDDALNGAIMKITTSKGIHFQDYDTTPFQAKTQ
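20 nM HPGD preincubated 15 min at room temperature with compound in 50 mM Tris-HCl pH 8, 0.01% Tween 20. Started with 1 mM NAD+ and 30 uM prostaglandin E2; NADH fluorescence (360/450 nm) read 5 times over 30-s intervals, last minus first.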
HTT cytoprotect – qHTS Multiplex Assay to Identify Dual Action Probes in a Cell Model of Huntington: Cytoprotection (ATP); Potency, µM (top dose mostly 56.4 µM), usual class: activators; PC12 HTT-Q103 induced, cytoprotection, ATP luminescence, 40 h; 230,000 tested, 0.14% active; further: nearly all actives have a fitted effect of over 45% in size
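Readout: ATPlite luminescence (ATP level). Model: stable PC12, inducible Htt exon1 Q103-GFP. Inducer: tebufenozide, 100 nM final. Compounds: dose series. No G418 in medium.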
LMNA splice mod – qHTS Assay for Modulators of Lamin A Splicing; HeLa LMNA splicing GFP/RFP minigene ratio, 48 h; Potency, µM (doses to about 46.1 µM), usual class: inhibitors; 200,000 tested, 0.01% active; AID 1487, 2009; active means well fitted inhibition curve with a large enough effect in the signal ratio, with a control signal flat, not every such curve was filed as active; inconclusive means small, poorly fitted or top-dose-only effect, or effect the other way, or a change in a side signal; the % refers to the signal ratio
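Read-out is the ratio of GFP to DsRed2 object intensity, acquired by 488 nm laser-scanning cytometry on HeLa lamin A-EGFP minigene reporter cells. Compound incubation 48 hrs at 37 °C in Opti-MEM with 2% FBS; DMSO 0.5% final.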
Numbers stand for hits; - = inactive; ? = inconclusive; . = not tested or not shown; [ ] = remark or other dose. Unless noted, the call rests on the fitted dose curve; in most records, active means well fitted curve in the direction sought with a large enough effect; inconclusive means small, poorly fitted or top-dose-only effect, or another doubt; inactive means no such curve, though single readings can be large; an effect the other way counts as inactive or inconclusive.

SMILES	KinaseGlo FLuc	ALDH1A1 block	HTT aggregate	HPGD block	HTT cytoprotect	LMNA splice mod
COc1cc(/C=C(\C#N)c2[nH]nc(N)c2C#N)cc(OC)c1O	-	-	-[9.22 µM]	16µM	-	?
COc1cc2c(cc1OC)-c1cc(OCc3cccnc3)nc(=O)n1CC2	-	?	-	?	?	-
CC(CSc1nnnn1-c1ccccc1)Cn1c(N2CCN(C)CC2)nc2c1c(=O)[nH]c(=O)n2C (configuration not stated)	-	20µM	-	.	-	?
O=C(C1CCN(C2CC(=O)N(c3ccc(F)cc3)C2=O)CC1)N1CCOCC1 (configuration not stated)	-	7.08µM	?	-	-[0.074 µM]	-
C[C@@]1(C(NC(=O)c2cccs2)c2ccc(-c3ccccc3)cc2)C[C@H]1C1CCCCC1 (some centres not stated)	-	-	.	-	-	.
CS(=O)(=O)c1ccc(C2=C(c3ccccc3)C(=O)OC2)cc1	-	2.82µM	-	-	?	-
COc1ccc(CCN2C(=NC(=O)CCC(=O)O)SC3CS(=O)(=O)CC32)cc1OC (configuration not stated)	-	25.1µM	-	-	-	-
O=C(Nc1ccccc1F)Nc1ccccc1F	-	-	-	.	-	-
O=C(NCC1CCCO1)c1cnn2c1NC(c1ccccc1)CC2C(F)(F)F (configuration not stated)	-	-	-	25µM	-[0.074 µM]	-
O/N=C/c1cc(Cl)ccc1OCc1cccc2ccccc12	-	-	?	-	-	?
Cc1cccc(N2CCN(C(c3cccs3)c3nnnn3C(C)(C)C)CC2)c1C (configuration not stated)	-	-	11µM	-	-[10 µM]	-
CNC(=S)NNC(=O)c1sccc1OCc1ccc(C)cc1	-	-	-	-	-	-
CCC(C)[C@H](NC(=O)NCc1ccco1)C(=O)OC (some centres not stated)	.	12.6µM	-[9.22 µM]	.	-[10 µM]	.
Cc1ccccc1OCCCCn1cnc2ccccc21	-	-	7.08µM	-	-	?
Cc1cc(C(=O)c2ccccc2)c(NC(=O)CCl)s1	-	2.5µM	?	?	-[10 µM]	?
O=C(Nc1ccc(OCc2ccccc2)cc1)c1ccccc1	-	-	-	.	-	-
Cc1cc(C)c(NC(=O)Cn2c(=O)n(Cc3ccccc3)c(=O)c3c(C)c(C(=O)N(C)C)sc32)c(C)c1	.	.	.	.	.	-
COc1ccc(-c2cnnc(CCCn3ccnc3-c3ccccc3)n2)cc1	.	-[13.5 µM]	.	.	-[10 µM]	.
C(=C\c1ccccc1)/CN1CCN(Cc2nc(Cc3ccccc3)no2)CC1	-	12.6µM	-[9.22 µM]	.	-[10 µM]	?
C/C(=N\Nc1nnc(C)c(=O)[nH]1)C(=O)O	-	-	-	-	-	-
COc1cccc(-c2nc(CS(=O)CC(=O)NC3CCCC3)c(C)o2)c1 (configuration not stated)	-	?	-	-	-	-
COc1ccc2cc(CCC(C)=O)ccc2c1	-	-	-	-	-	?
CC(C)N(Cc1nc(-c2ccccc2)no1)C(=O)CN(C)S(=O)(=O)c1ccc(Br)cc1	.	-	-	.	-	?
CN(C)c1ccc(/C=C(\C#N)C(=O)NCc2ccco2)cc1	-	?	-	-	-[10 µM]	-
CCS(=O)(=O)c1ccc(NC(=O)c2ccccc2Cl)c(O)c1	-	15.8µM	-	-	-[10 µM]	-
SMILES	KinaseGlo FLuc	ALDH1A1 block	HTT aggregate	HPGD block	HTT cytoprotect	LMNA splice mod
COc1ccc(CCNC(=O)CCCN2C(=O)c3ccccc3C2=O)cc1	-	14.1µM	-	.	-[10 µM]	.
CCN(CC)CCCC1(CN)OCCc2ccccc21 (configuration not stated)	-	-	-	-	-[10 µM]	-
Cc1cc(C)n(C(=O)CNc2ccc(C)c(C)c2)n1	-	25.1µM	-	-	-[1.9 µM]	?
O=C(CSc1nc2ccccc2[nH]1)NC1CCS(=O)(=O)C1 (configuration not stated)	-	-	-	-	-	-
COc1ccc(CNC(=O)C23CN(Cc4ccccc4)CC2C(c2ccc([N+](=O)[O-])cc2)=NO3)cc1 (configuration not stated)	-	?	-	-	-	-
CC(C)N(CCC(=O)c1ccc2ccccc2c1)Cc1ccccc1	-	0.28µM	.	?	-	?
NCc1ccc(-c2nc3ccccc3o2)cc1	-	?	-	?	-	-
O=C(CSc1n[nH]c(-c2ccccc2)n1)Nc1ncccn1	-	-	-[9.22 µM]	.	-	-
c1ccc(-n2nnnc2-n2nnc3ccccc32)cc1	-	-	-	-	-[10 µM]	-
CCC(C)NC(=O)COc1ccc(S(=O)(=O)N2CCOCC2)cc1 (configuration not stated)	-	5µM	-	-	-[10 µM]	-
NC(=O)c1ccc(N=Cc2ccc([N+](=O)[O-])s2)cc1	-	20µM	?	-	.	?
O=C(C[n+]1ccn(CCCNP2(=O)C=C(c3ccccc3)OC(c3ccccc3)=C2)c1)c1cccs1	-	14µM	-	.	-	-
Cn1c(C(=O)N2CCCC(C(=O)NCCCc3ccccc3)C2)cc2sccc21 (configuration not stated)	-	14µM	-	-	-[10 µM]	?
O=C(Nc1cccc(-c2nnc(-c3ccco3)o2)c1)C(c1ccccc1)c1ccccc1	-	?	?	-	-[10 µM]	?
Cc1cc(C)c(C(=O)COC(=O)c2cccnc2Cl)c(C)c1	-	-	-	.	-[10 µM]	?
COc1ccc(S(=O)(=O)Nc2ccc(S(=O)(=O)N3CCCC3)cc2)cc1	-	0.089µM	-[9.22 µM]	-	-	-
CCN1C(=O)[C@@H]2[C@H]3C(=CC[C@@H]2C1=O)C1(OCCCO1)[C@H]1O[C@@H]1[C@H]3O	.	1.8µM	.	.	-[10 µM]	.
Cc1ccc(NC(=O)CSc2nnc(CN3CCOCC3)n2C)cc1C	-	32µM	-	-	.	-
Cc1ccc(NC(=O)OCC(F)(F)C(F)F)cc1NC(=O)OCC(F)(F)C(F)F	-	-	-	-	-	?
COc1ccccc1CN1CCN(Cc2nc(Cc3ccccc3)no2)CC1	-	-	-[9.22 µM]	.	-[10 µM]	?
O=C1C2C(C(=O)N1c1ccccc1)N1CCCN1C2c1ccccc1 (configuration not stated)	-	-	-	.	-	-[9.22 µM]
CNC(=O)CCCCCNS(=O)(=O)c1ccc(C)cc1	-	-	-	-	-[10 µM]	-
COc1ccc(NC(=O)c2ccco2)cc1NC(=O)c1cccnc1	-	-	3.2µM	-	-[0.074 µM]	-
CCOc1ccc(OCC)c(NS(=O)(=O)c2ccc3c(c2)n(C)c(=O)c(=O)n3C)c1	-	-	-	-	-[1.9 µM]	?
COc1ccc(C(NC(=O)c2cccc(F)c2)c2ccccc2)cc1 (configuration not stated)	.	?	-	.	-[10 µM]	?
O=C(Nc1ccc2c(c1)OCO2)c1c(Cl)nc2sccn12	-	-	-	-	-	-
